Consider four compounds from PubChem BioAssay (NCI).

Compounds without any hit were thinned out: in the full panel of roughly 83,000, 20% have a hit.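 Each cell line was grown in a 96-well plate and treated with one concentration of compound for 48 hours. Values below 10 were considered active.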 Values without a mark were called inactive. Activity calls are given as the source filed them.

Common to all, as to assay: NCI-60 one-dose screen, 48 h (100 = growth as untreated, 0 = no growth, -100 = all killed)
One assay deals with HCT-15 colon. Particulars: 10 µM unless noted.
The next assay deals with HT29 colon. As to conditions: 10 µM unless noted.
A further assay deals with SNB-75 CNS. Particulars: 10 µM unless noted.
In the next assay the test system is PC-3 prostate. As to conditions: 10 µM unless noted.
The next assay deals with SK-MEL-5 melanoma. Particulars: 10 µM unless noted.
The test system of a further assay is UACC-62 melanoma. Particulars: 10 µM unless noted.
The next assay has as its system LOX IMVI melanoma. Particulars: 10 µM.
A further assay has as its system SK-MEL-28 melanoma. As to conditions: 10 µM unless noted.
For a further assay, the system named is SK-MEL-2 melanoma. Particulars: 10 µM unless noted.
Another assay relates to EKVX NSCLC. As to conditions: 10 µM unless noted.
The subject of another assay is UO-31 renal. As to conditions: 10 µM unless noted.
For another assay, the system named is TK-10 renal. As to conditions: 10 µM unless noted.
Another assay relates to ACHN renal. Particulars: 10 µM unless noted.
Another assay deals with CAKI-1 renal. Particulars: 10 µM unless noted.
The next assay has as its system A498 renal. Particulars: 10 µM unless noted.
Another assay relates to CCRF-CEM leukemia. Particulars: 10 µM unless noted.
The subject of another assay is MOLT-4 leukemia. Particulars: 10 µM unless noted.
The subject of the next assay is SNB-19 CNS. As to conditions: 10 µM unless noted.
For the next assay, the system named is U251 CNS. Particulars: 10 µM unless noted.
Another assay relates to SN12C renal. As to conditions: 10 µM unless noted.

`CCC(C)(C)c1ccc(OCCCCN2CCN(c3ccncc3)CC2)cc1`: the growth in the assay with HCT-15 colon is -1.1% (active); with HT29 colon, 6.61% (active); in the assay on SNB-75 CNS, 69.5%; in the assay on PC-3 prostate it was 19.3%; in the assay with SK-MEL-5 melanoma it was -99.4% (active); with UACC-62 melanoma, -74.5% (active). In addition, the growth with LOX IMVI melanoma was -76.8% (active); in the assay on SK-MEL-28 melanoma, -6.03% (active); with SK-MEL-2 melanoma, 63.2%; with EKVX NSCLC it was 28%; with UO-31 renal, 40.2%; with TK-10 renal, 70.8%. Besides, the growth in the assay on ACHN renal is 68.9%; in the assay with CAKI-1 renal, 43.5%; in the assay with A498 renal it was 88.9%; in the assay on CCRF-CEM leukemia, 2.23% (active); in the assay with MOLT-4 leukemia, 1.66% (active).
Consider `O=C(c1ccc(OCCN2CCOCC2)cc1)C1[C@H](c2ccc(Cl)cc2)[C@@H](c2ccccc2)NC12C(=O)Nc1ccc(Cl)cc12` (some centres undefined), for which the growth in the assay with HCT-15 colon is 16.2%; in the assay on HT29 colon, -75.4% (active); in the assay with SNB-19 CNS it was 41%; in the assay with U251 CNS it was 25.3%; in the assay with PC-3 prostate, 6.16% (active); with SK-MEL-5 melanoma, 51.6%. Moreover, the growth was 40.1% in the assay with UACC-62 melanoma; -45.5% (active) with LOX IMVI melanoma; 51.7% with SK-MEL-28 melanoma; 35% with SK-MEL-2 melanoma; 23.1% with EKVX NSCLC; 13.5% with SN12C renal. The growth was 19.1% in the assay with UO-31 renal; 49.7% with TK-10 renal; 9.92% (active) in the assay with ACHN renal; 14.8% in the assay with CAKI-1 renal; 88% in the assay with A498 renal; 31% with CCRF-CEM leukemia. Also, the growth in the assay with MOLT-4 leukemia is -28.2% (active).
Consider `COc1c(F)ccc(C(=O)Nc2ccc3nc(NC(=O)C4CCCN(S(=O)(=O)c5ccc(Cl)cc5)C4)sc3c2)c1F` (centres undefined), for which the growth is 72.8% with HCT-15 colon; 72.1% in the assay on HT29 colon; 82.5% with SNB-19 CNS; 70.3% with U251 CNS; 55.9% with PC-3 prostate; 72.3% in the assay on SK-MEL-5 melanoma. Also, the growth in the assay with UACC-62 melanoma was 67.1%; in the assay on LOX IMVI melanoma it was 76%; with SK-MEL-28 melanoma it was 89.4%; in the assay on SK-MEL-2 melanoma it was 88%; in the assay on EKVX NSCLC, 85.1%; in the assay on SN12C renal, 82%. Moreover, the growth is 62.9% in the assay with UO-31 renal; 103% with TK-10 renal; 86.7% in the assay with ACHN renal; 68.9% in the assay on CAKI-1 renal; 96.4% in the assay on A498 renal; 85.5% in the assay on CCRF-CEM leukemia. The growth with MOLT-4 leukemia is 38.8%.
Consider `Cn1cc(-c2cc3nc(-c4cn(C)c5ncccc45)cc(N)n3n2)c2cc(Cl)ccc21`, for which the growth in the assay with HCT-15 colon was -64.5% (active); with HT29 colon, -55.6% (active); in the assay with SNB-19 CNS, -88.1% (active); in the assay with U251 CNS, -79.7% (active); with PC-3 prostate, -82.1% (active); in the assay with SK-MEL-5 melanoma it was -99.4% (active). Besides, the growth with UACC-62 melanoma is -99.6% (active); in the assay on LOX IMVI melanoma it was -100% (active); in the assay with SK-MEL-28 melanoma it was -99.9% (active); with SK-MEL-2 melanoma, -80% (active); in the assay on EKVX NSCLC, -38.5% (active); in the assay on SN12C renal it was -93.8% (active). Besides, the growth with UO-31 renal is -87.5% (active); in the assay on TK-10 renal it was -83.2% (active); with ACHN renal it was -94.4% (active); in the assay on CAKI-1 renal, -46.9% (active); in the assay on A498 renal, -75.9% (active); in the assay on CCRF-CEM leukemia, -14.4% (active). For the same compound, the growth in the assay with MOLT-4 leukemia is -45.7% (active).
